Reference: PubChem BioAssay AID1851 (National Center for Advancing Translational Sciences (NCATS), 2009)
Among all 16,000 compounds or so, about 4,000 (25%) were called active. Another 26% or so got no clear call; they are omitted. These entries were drawn from the full list. Values without a mark were called inactive. The call rests on the fitted dose curve; in most records, active means well fitted curve in the direction sought with a large enough effect; inconclusive means small, poorly fitted or top-dose-only effect, or effect the other way; inactive means no such curve, though single readings can be large or run the other way.

Target: Cytochrome P450 2C9 (Homo sapiens) (UniProt P11712)
Assay: Cytochrome panel assay with activity outcomes
Settings: recombinant CYP, pro-luciferin dealkylation, luminescence, p450-cyp2c9; series mostly up to 57.1 µM
On the % scale 0 is the no-effect control and ±100 the full control effect.

Cytochrome P450 2C9 (Homo sapiens), sequence (P11712 whole entry, looked up): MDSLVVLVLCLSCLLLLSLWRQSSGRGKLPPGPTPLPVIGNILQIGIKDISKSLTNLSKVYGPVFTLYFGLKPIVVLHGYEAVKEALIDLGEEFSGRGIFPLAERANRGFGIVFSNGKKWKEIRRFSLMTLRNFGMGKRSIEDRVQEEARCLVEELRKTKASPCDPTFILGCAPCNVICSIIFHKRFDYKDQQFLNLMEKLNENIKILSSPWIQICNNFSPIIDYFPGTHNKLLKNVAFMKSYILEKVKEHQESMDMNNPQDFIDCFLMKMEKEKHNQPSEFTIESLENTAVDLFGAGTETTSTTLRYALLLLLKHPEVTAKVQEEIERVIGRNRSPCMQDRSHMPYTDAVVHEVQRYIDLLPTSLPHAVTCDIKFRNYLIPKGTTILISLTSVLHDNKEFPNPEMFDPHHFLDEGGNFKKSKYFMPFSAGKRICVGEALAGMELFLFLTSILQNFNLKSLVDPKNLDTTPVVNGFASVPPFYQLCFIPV

Row | Structure (SMILES) | AC50 | activity, negative = inhibition
1 | COc1ccc(-n2c(=O)c(-c3cccs3)nc3cncnc32)cc1 | inactive | 
2 | CC(=O)OC[C@@H]1O[C@H](C/C=N\OCC[C@H]2C=C[C@H](OC(C)=O)[C@@H](COC(C)=O)O2)C=C[C@@H]1OC(C)=O |  | 19.9% [at 11.4 µM]
3 | CS(=O)(=O)Nc1cccc(-c2nccc(Nc3ccc(F)cc3)n2)c1 |  | 18.7% [at 2.29 µM]
4 | NC(N)=N/N=C(\c1ccc(Cl)cc1)C1CC1 |  | -1.67% [at 11.4 µM]
5 | COc1c2c(nc3ccccc13)O[C@H]([C@@](C)(O)CO)C2 |  | 6.33% [at 25.6 µM]
6 | c1ccc(/C(=N/Nc2nc3ccccc3s2)c2ccccn2)cc1 |  | -23.7% [at 11.4 µM]
7 | CC(=O)OCC(=O)[C@@]1(O)CC[C@@H]2[C@H]3CCC4=CC(=O)CC[C@]4(C)[C@]3(F)[C@@H](O)C[C@@]21C |  | -3.55% [at 25.6 µM]
8 | Cc1noc(C)c1COc1ccc(C(=O)NCC2CCCO2)cc1 (configuration not stated) | inactive | 
9 | O=C(Nc1cccc(F)c1)N1CC2(CCN(C(=O)c3csnn3)CC2)C1 | inactive | 
10 | Cc1cc(C)n2c(SCC(=O)N(C)C3CCS(=O)(=O)C3)nnc2n1 (configuration not stated) | inactive | 
11 | CCCN[C@@H](C)C(=O)Nc1c(C)csc1C(=O)OC | inactive | 
12 | Cc1nc(NS(=O)(=O)c2ccccc2C)c2c3c(sc2n1)CCC3 | 2.51 µM (active) | 
13 | CCc1ccccc1N1C(=O)c2cccc3c(N4CCOCC4)c([N+](=O)[O-])cc(c23)C1=O | 15.8 µM (active) | 
14 | COc1cccc(-c2noc(Cn3nc(C)c([N+](=O)[O-])c3C)n2)c1 | 4.47 µM (active) | 
15 | Cn1c(=O)c2[nH]c(CCCCc3nc4ccccc4[nH]3)nc2n(C)c1=O |  | 2.16% [at 11.4 µM]
16 | CCn1c(SCC(=O)N/N=C/C=C\c2ccccc2[N+](=O)[O-])nnc1-c1ccccc1 | inactive | 
17 | O=C(O)Cc1ccc2ocnc2c1 | inactive | 
18 | CN(C)C[C@H]1CCC[C@@H](CN(C)C)C1=O |  | 1.9% [at 11.4 µM]
19 | O=C(NC1CCCCC1)C1CC=CCC1C(=O)OCC(Cl)=C(Cl)Cl (configuration not stated) | 1.41 µM (active) | 

Row | Structure (SMILES) | AC50 | activity, negative = inhibition
20 | COc1ccc(C(N)=O)cc1NC(=O)c1cccc(F)c1 | inactive | 
21 | COc1ccc(NC(=O)CSc2nc3ccccc3c(=O)n2CCC(=O)N2CCCCC2)cc1 | 3.98 µM (active) | 
22 | CC(C)(CO)N1CCN(C(=S)Nc2ccccc2)CC1 |  | 10.3% [at 11.4 µM]
23 | CN(C(=S)NC(=O)c1ccccc1Br)C1CCCCC1 | inactive | 
24 | CN(C)c1ncc2nc(-c3ccc(F)cc3)c(=O)n(CCc3ccccc3)c2n1 | inactive | 
25 | CN1C(=O)/C(=N\OC(=O)c2cccc3ccccc23)c2ccccc21 | 2.82 µM (active) | 
26 | Nc1nc(NCc2ccccc2)nc(Nc2cccc(F)c2)c1[N+](=O)[O-] | inactive | 
27 | O=C(O)c1ccc2c3c1cccc3c(=O)n1c3ccccc3nc21 | 0.158 µM (active) | 
28 | c1ccc(CN(CC2=NCCN2)c2ccccc2)cc1 | inactive | 
29 | O=C(O)CC1(C(=O)O)CCCCC1 |  | -2.68% [at 11.4 µM]
30 | O=c1ccc(NS(=O)(=O)c2ccccc2)cn1Cc1ccc(Cl)c(Cl)c1 | 2.51 µM (active) | 
31 | COc1cc([C@@H](O)CO)ccc1OS(=O)(=O)O | inactive | 
32 | Cc1cc(OCC(F)(F)C(F)(F)C(F)(F)C(F)(F)C(F)(F)C(F)F)nc(N)n1 | 12.6 µM (active) | 
33 | FC(F)(F)c1ccccc1-c1ccc2ncnc(NC3CC3)c2c1 |  | -6.68% [at 2.29 µM]
34 | CCS(=O)(=O)N1CCCC(C(=O)NCCCOC(C)C)C1 (configuration not stated) | inactive | 
35 | CN(C)Cc1ccccc1-c1ccc2ncnc(N(C)C)c2c1 |  | 9.43% [at 2.29 µM]
36 | CCc1c(C(C)O)oc2ccc3c(C)cc(=O)oc3c12 (configuration not stated) | 7.94 µM (active) | 
37 | O=c1[nH]c(=S)c2[nH]c(=O)n(-c3ccccc3)c2[nH]1 |  | -16.7% [at 11.4 µM]
38 | COc1ccc(-n2c(=O)cnc3cnc(Oc4ccccc4)nc32)cc1 | inactive | 

Row | Structure (SMILES) | AC50 | activity, negative = inhibition
39 | CN(C)CC(O)COc1ccc(C(C)(C)c2ccc(OCC(O)CN(C)C)cc2)cc1 (configuration not stated) | inactive | 
40 | Cc1ccc(OC[C@H](O)[C@H](C)NC(C)C)c2c1CCC2 | inactive | 
41 | CC(=O)Nc1ccc(NC(=O)CSc2nnc(-c3ccccc3)n2Cc2ccc3c(c2)OCO3)cc1 | 11.2 µM (active) | 
42 | O=C(c1ccco1)N1CCC[C@@]2(CCN(c3cccc(-c4ccccc4)c3)C2)C1 | 5.01 µM (active) | 
43 | CC1CCN(c2ccccc2NC(=S)NC(=O)c2cccs2)CC1 | 5.01 µM (active) | 
44 | Cn1c(=O)c(-c2ccc(F)cc2)nc2cnc(N3CCOCC3)nc21 | inactive | 
45 | Cc1ccc(C)c(NC(=O)Cn2c([N+](=O)[O-])cnc2C)c1 | inactive | 
46 | Cc1[nH]c2ccccc2c1/C=C/c1cc[n+](C)cc1 | inactive | 
47 | CO[C@@H]1COC(=O)[C@H](C)NC(=O)C/C=C\[C@@H](C)[C@@H](NS(=O)(=O)c2ccc(C)cc2)COC(=O)C/C=C\[C@@H]1C |  | -0.567% [at 11.4 µM]
48 | COCCn1c(=O)c(-c2cn(C)c3ccccc23)nc2cnc(Oc3ccc(OC)cc3)nc21 | inactive | 
49 | N#C/C(=C\c1ccc(N2CCCC2)c([N+](=O)[O-])c1)c1nc2ccccc2[nH]1 | 2.51 µM (active) | 
50 | Cc1cc(NC(=O)C2CCCC2)n(-c2nc3ccccc3[nH]2)n1 | 3.98 µM (active) | 
51 | CN1CCN(c2ncc3nc(CCc4ccccc4)c(=O)n(Cc4cccs4)c3n2)CC1 | 25.1 µM (active) | 
52 | CCOc1ccc(-n2ccnc2SCC(=O)Nc2nnc(CC)s2)cc1 | 12.6 µM (active) | 
53 | O=C(NCCN1CCN(Cc2ccccc2)CC1)C1c2ccccc2C(=O)N2CCc3ccccc3C12 (configuration not stated) | inactive | 
54 | COc1ccc(CCn2c(C)cc(C(=O)CSc3nc(N)cc(=O)[nH]3)c2C)cc1 | 8.91 µM (active) | 
55 | CCCC[C@@H]1C[C@H]1C(NC(=O)c1cccs1)c1ccc(C(F)(F)F)cc1 (some centres not stated) | 1.58 µM (active) | 
56 | N#Cc1ccc(Oc2nc(C(N)=O)cc(-c3ccccc3)n2)cc1 | 6.31 µM (active) | 
57 | Cc1sc2nc(SCC(=O)C(C)(C)C)n(Cc3ccco3)c(=O)c2c1C | 1.58 µM (active) | 
